Compound activity deposited in PubChem BioAssay by National Center for Advancing Translational Sciences (NCATS).
IL1B secr inh: inflammasome signaling inhibition, IL-1 beta readout; THP-1 LPS/ATP IL-1B secretion, AlphaLISA, 16 h; stronger effect = lower value; activity change, % at 57.5 µM; actives 4.7% (n = 360,000); AID 743279; in the data active = activity change below about -50%; inconclusive = mostly about -30% to -49%
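Secreted IL-1B measured by AlphaLISA bead assay after 16 h compound exposure of THP-1 cells; compounds (final up to 57.5 uM) added 1 h before LPS (250 ng/mL) and ATP (1.25 mM) stimulation; lower signal means less secretion.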
HT1080 IDH1KD tx: HT-1080 IDH1 knockdown cell toxicity (counter line); HT-1080 IDH1 knockdown viability, ATP luminescence, 48 h; Potency, µM (series often up to 46.1 µM), usual class: cytotoxic; actives 2% (n = 360,000); AID 686971
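Cytotoxicity counter-line: IDH1KD HT-1080, 48 h, CellTiter-Glo. Curves classed by r2, magnitude and activity.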
TDP1 cell CPT: growth inhibition of DT40 Tdp1-/-;hTDP1 cells with camptothecin (screen for TDP1 inhibitors); actives 12% (n = 420,000); chicken DT40 Tdp1-/-;hTDP1 cells + 20 nM CPT, ATP luminescence, 48 h; AID 686979; Potency, µM (series often up to 46.2 µM), actives largely listed as inhibitors; note: nearly all actives have a fitted effect of over 55% in size
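Cell growth measured by CellTiter-Glo luminescence after a minimum 48 h, 37 C compound exposure with 20 nM CPT in Tdp1-knockout DT40 cells stably expressing hTDP1, seeded 400/well; qHTS titration format.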
ELG1 repair inh: inhibitors of ELG1-dependent DNA repair in HEK293T cells | Potency, µM (highest dose often 46.1 µM), most hits filed as inhibitors | actives 2.3% (n = 330,000) | AID 504467 | HEK293T ELG1-luciferase reporter, luminescence, 16 h; DNA damage induced by 5-fluorouridine; note: nearly all actives have a fitted effect of over 55% in size
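Overnight (16 hr) co-exposure of 2,000 cells/well to 5-fluorouridine and compound at 37 °C preceded detection. Luciferase was quantified via ONE-Glo luminescence; loss of signal denotes inhibition.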
HT1080-NT tox: kills 2HG-producing HT-1080-NT fibrosarcoma cells. HT-1080-NT fibrosarcoma viability, CellTiter-Glo ATP luminescence, 48 h. Potency, µM (titrated, usually from 46.1 µM), hits mostly cytotoxic. actives 1.6% (n = 360,000);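 note: NT is the 2HG producing partner of a matched IDH1 knockdown line; nearly all actives have a fitted effect of over 55% in size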
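750 cells/well, RPMI + 5% FBS; 2 h settle, compound pin-transfer, 48 h at 37 degrees C. CellTiter-Glo 10 min RT, luminescence. Normalized to DMSO and media-only wells.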
DT40 TDP1 no CPT: qHTS for Inhibitors of human tyrosyl-DNA phosphodiesterase 1 (TDP1): qHTS in cells in absence of CPT; DT40 Tdp1-/- hTDP1 cells, no CPT, ATP luminescence, 48 h; AID 686978, 2013; actives 15% (n = 420,000); Potency, µM (doses to about 46.2 µM), most hits filed as inhibitors; note: nearly all actives have a fitted effect of over 55% in size
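A cellular qHTS used chicken DT40 cells lacking endogenous Tdp1 but carrying stably transfected human TDP1. Compounds were applied without camptothecin, and cell growth kinetics were judged by ATP-dependent luminescence after ≥48 hr.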
Hits are given with their value; 0 = inactive; ? = inconclusive; - = not tested or not shown; [ ] = another dose, or the depositor's remark. The list is not random: actives were taken first. Their share in the collection is about 19%. Unless noted, calls come from the whole dose curve; as a rule, active = well fitted curve in the direction sought with a large enough effect; inconclusive = small, poorly fitted or top-dose-only effect, or another doubt; inactive = no such curve, though single readings can be large; an effect the other way counts as inactive or inconclusive.

SMILES | IL1B secr inh | HT1080 IDH1KD tx | TDP1 cell CPT | ELG1 repair inh | HT1080-NT tox | DT40 TDP1 no CPT
Cc1ccc(C(=O)NC2(C(F)(F)F)NC(=O)N(c3ccc(Cl)cc3)C2=O)cc1 (configuration not stated) | -61 | 0 | 0 | 0 | 0 | 0
CCCCCCCCCCCCCCCCCCN(CCCCCCCCCCCCCCCCCC)c1ccccc1 | - | - | 0 | - | - | 0
Cc1cc(C)cc(C(O)c2ncc(-c3ccc4ccccc4c3)[nH]2)c1 (configuration not stated) | 0 | ? | 23µM | - | 0 | ?
O=C(CSc1nc2nc(-c3cccs3)cc(C(F)(F)F)c2c(=O)[nH]1)Nc1c(F)c(F)c(F)c(F)c1F | 0 | 0 | ? | ? | 12µM | ?
COc1ccc(NC(=O)C2Cc3c(-c4ccccc4Oc4ccccc4)ccnc3O2)cc1OC (configuration not stated) | 0 | ? | 9.2µM | - | ? | 16µM
COc1ccc(CCNC(=O)Cc2c(C)c3c(cc(C)c4c(C)coc43)oc2=O)cc1OC | - | - | 18µM | - | - | 21µM
CCn1c(-c2ccccc2F)nc2cc(C(=O)N3CCNC(=O)C3CC(=O)OC)cc(NC(C)=O)c21 (configuration not stated) | - | - | 0[9.04 µM] | - | - | 0
CC(=O)c1c(NC(=O)c2ccccc2)[nH]c(-c2ccccc2)nc1=S | 0 | 0 | ? | ? | 0 | 23µM
CN1CCN(C(=O)c2cc3c(c(-c4cccc(-c5cc6ccccc6o5)c4)n2)[C@H](CCO)N(S(=O)C(C)(C)C)C3)CC1 (some centres not stated) | 0 | 0 | ? | - | 0 | ?
CC(=O)Nc1nc(-c2ccccc2)c(-c2ccccc2)o1 | -66 | 0 | 0 | 0 | 0 | 0
CC(=O)c1c(C)[nH]c(C(=O)CSc2nc3ccc(C)cc3[nH]2)c1C | 0 | 0 | ? | 12µM | 0 | 15µM
COc1cc(OC)c2ccc(=O)oc2c1C(CC(=O)N1CCCC1)c1ccc2c(c1)OCO2 (configuration not stated) | 0 | 0 | ? | 0 | 0 | ?
O=C(NNC(=O)c1ccccc1OCc1ccccc1)c1ccccc1O | 0 | ? | 5.8µM | ? | 0 | 3.7µM
C=CCN(c1ccccc1OC)S(=O)(=O)c1ccc(Cl)c(C(=O)NCc2ccco2)c1 | 0 | 0 | 18.4µM | - | 0 | 13µM
Cc1ccc(CNC(=O)c2ccc(N3CCCC3)c(NC(=O)Nc3ccc(F)c(Cl)c3)c2)cc1 | - | - | 0 | - | - | 0
CCOC(=O)c1ccc2ncc(C(=O)OCC)c(Nc3ccc(N4CCOCC4)cc3)c2c1 | 0 | ? | 10µM | 10µM | ? | 6.5µM
Cc1cc(C)cc(NC(=O)C2CC(=O)N(c3ccccc3)C2)c1 (configuration not stated) | - | - | 0 | - | - | ?
CCCN1CCc2c(sc3nc(SCC)n(-c4ccc(OC)cc4)c(=O)c23)C1 | 0 | 0 | ? | 0 | 0 | 13µM
COc1ccc(C(=O)Nc2nc3c(s2)CCc2cc(OC)ccc2-3)cc1 | - | - | 23µM | - | - | 26µM
CCN(CC)c1ccc(C=C(c2nnnn2-c2ccccc2)c2nnnn2-c2ccccc2)cc1 | 0 | 0 | ? | 0 | 0 | 10µM
COc1cc(C2C(C#N)=C(C)NC(C)=C2C#N)cc(OC)c1OC | 0 | 0 | 0 | 0 | 0 | 0
Cc1c(Cl)cccc1-n1ncc(C(=O)Nc2ccc(F)cc2F)c1C1CCN(C(=O)OC(C)(C)C)CC1 | - | - | ? | - | - | 15µM
COc1cccc(CNC(=O)Cn2nc(N3CCN(c4ccccc4OC)CC3)ccc2=O)c1 | - | - | 18.4µM | - | - | 20.6µM
CC(CN(C)C)CN1c2ccccc2S(=O)(=O)c2ccccc21 (configuration not stated) | - | - | 0 | - | - | 0
CCOc1ccccc1OCC(=O)OCc1csc(CC(=O)Nc2ccccc2C)n1 | 0 | 0 | 0 | 0 | 0 | 0
SMILES | IL1B secr inh | HT1080 IDH1KD tx | TDP1 cell CPT | ELG1 repair inh | HT1080-NT tox | DT40 TDP1 no CPT
CCOc1ccc(CCNC(=O)CCn2cccc2)cc1OCC | 0 | 0 | 0 | 0 | 0 | 0
COc1cccc(-n2c(=O)c3sc4ccccc4c3n(CC(=O)Nc3ccccc3OC)c2=O)c1 | - | - | 9.2µM | - | - | 14.6µM
O=C(CSc1ncc(-c2ccccc2)[nH]1)Nc1ccccc1 | 0 | 0 | ? | 0 | 0 | ?
COc1ccc(CCNC(=O)C2CCN(S(=O)(=O)c3ccc(F)cc3)CC2)cc1 | 0 | 0 | 0 | 0 | 0 | 0
COc1ccc(CCNC(=O)c2cc3ccc(Cl)cc3nc2N)cc1 | 0 | ? | ? | - | 0 | 5.8µM
O=C1COc2ccc(S(=O)(=O)CCC(=O)N3CCN(c4cccc(Cl)c4)CC3)cc2N1 | 0 | ? | 10µM | ? | ? | 18µM
CC(=O)Nc1cccc(Oc2cnc3ccccc3n2)c1 | 0 | 0 | 0 | 0 | 0 | 0
Nc1ncnc2c1ncn2[C@@H]1O[C@H](C(=O)N(CCC2=CCCCC2)CC2CC2)[C@@H](O)[C@H]1O | 0 | 0 | ? | - | 0 | 16µM
COC(=O)[C@@]12C[C@@H](CC(=O)NCc3ccc(C)o3)C(=O)N(Cc3cccc4ccccc34)C1=CCC(C)(C)C2 | 0 | 0 | 20.6µM | - | ? | 16.4µM
Brc1ccccc1-n1nnc(-c2cnc3ccccc3c2)n1 | 0 | 0 | ? | - | 0 | 18.4µM
COc1ccc(-c2sc(Nc3ccccc3)n[n+]2-c2ccc(F)cc2)cc1Br | ? | 0 | 5.8µM | 0 | ? | 18µM
Nc1cccc2c(=O)[nH][nH]c(=O)c12 | 0 | 0 | ? | - | 0 | 0
COc1cc2cnc(-c3ccccc3)c(-c3ccc(C(F)(F)F)cc3)c2cc1OC | 0 | 0 | ? | ? | 0 | ?
CCNc1nc(OC)nc(SCC(=O)Nc2ccccc2)n1 | 0 | 0 | ? | 0 | 0 | ?
Oc1ccc(Cl)cc1-c1cc(-c2ccco2)[nH]n1 | 0 | ? | 9.2µM | ? | ? | 18µM
O=C(O)c1ccccc1C(=O)Nc1ccccn1 | 0 | 0 | 0 | 0 | 0 | 0
O=C(c1cc(COc2ccc(F)cc2Cl)on1)N1CCC(OCc2cccnc2)CC1 | 0 | 0 | 16.4µM | ? | 0 | 9.2µM
Cc1c(C(=O)NCCSCc2ccccc2)cccc1[N+](=O)[O-] | -57 | 0 | 0 | 0 | 0 | 0
